Rows were chosen to be rich in hits. Some 18% of all compounds tested hit in one or more screens of this group.
DT40 TDP1 no CPT: qHTS for Inhibitors of human tyrosyl-DNA phosphodiesterase 1 (TDP1): qHTS in cells in absence of CPT. DT40 Tdp1-/- hTDP1 cells, no CPT, ATP luminescence, 48 h. Potency, µM (doses to about 46.2 µM), actives largely listed as inhibitors. 420,000 tested, 15% active. AID 686978, 2013; also: nearly all actives have a fitted effect of over 55% in size
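DT40 Tdp1-/-;hTDP1 cells, no CPT (DMSO vehicle only), 400 cells/well; compounds pin-transferred; ≥48 hr, 37 °C; CellTiter-Glo 30 min RT dark, luminescence read.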
LDHA inh: qHTS assay for inhibitors of human lactate dehydrogenase. L-lactate dehydrogenase A chain (Homo sapiens), P00338. purified LDHA, NADH/diaphorase-resazurin fluorescence; hits give low values. activity change, % (values are at about 110 or 230 µM). 480,000 tested, 0.15% active. AID 1347041, 2019; in the data active = activity change below about -30%; inconclusive = mostly about -25% to -30%
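Human LDH5 at 2 nM final in Tris HCl pH 7.4 with 0.06 mM NADH and 0.2 mM pyruvate, reacted 5 minutes at room temperature. Remaining NADH coupled via diaphorase/resazurin; resorufin fluorescence read at 0 and 20 minutes, normalized to enzyme-free and DMSO wells.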
Gal4-VP16 FLuc: VP16 counterscreen qHTS for inhibitors of ROR gamma transcriptional activity; Drosophila S2 Gal4-VP16 UAS-luciferase, luminescence, 20 h; Potency, µM (series often up to 53.6 µM), usual class: inhibitors; 310,000 tested, 3.5% active; AID 2546, 2010;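 also: Gal4-VP16 expression switched on by copper sulfate through the metallothionein promoter; nearly all actives have a fitted effect of over 50% in size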
TDP1 cell CPT: qHTS for Inhibitors of human tyrosyl-DNA phosphodiesterase 1 (TDP1): qHTS in cells in presence of CPT; chicken DT40 Tdp1-/-;hTDP1 cells + 20 nM CPT, ATP luminescence, 48 h; Potency, µM (highest dose often 46.2 µM), most hits filed as inhibitors; 420,000 tested, 12% active; AID 686979, 2013; also: nearly all actives have a fitted effect of over 55% in size
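Chicken DT40 Tdp1-/- cells stably complemented with human TDP1 were seeded at 400 cells/well in medium containing 20 nM camptothecin, exposed to pin-transferred compounds, and grown at 37 °C for at least 48 hr. Viability was read as ATP luminescence.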
IL-1B inflam inh: qHTS for Inhibitors of Inflammasome Signaling: IL-1-beta AlphaLISA Primary Screen; THP-1 LPS/ATP IL-1B secretion, AlphaLISA, 16 h; hits give low values; activity change, % at 57.5 µM; 360,000 tested, 4.7% active; AID 743279, 2014; in the data active = activity change below about -50%; inconclusive = mostly about -30% to -49%
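THP-1 cells pretreated 1 hr with compounds (up to 57.5 uM final), then stimulated with LPS (250 ng/mL final) plus ATP (1.25 mM final); secreted IL-1B measured by AlphaLISA after 16 hr, decreased signal indicating inhibition.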
RORgamma inh: qHTS for inhibitors of ROR gamma transcriptional activity; Drosophila S2 Gal4-RORgamma UAS-luciferase reporter, 20 h; Potency, µM (top dose mostly 53.6 µM), actives largely listed as inhibitors; Nuclear receptor ROR-gamma (Mus musculus), P51450; 310,000 tested, 5.4% active; AID 2551, 2010; also: nearly all actives have a fitted effect of over 60% in size
Target sequence (P51450 whole entry, looked up, the tested form may be a part): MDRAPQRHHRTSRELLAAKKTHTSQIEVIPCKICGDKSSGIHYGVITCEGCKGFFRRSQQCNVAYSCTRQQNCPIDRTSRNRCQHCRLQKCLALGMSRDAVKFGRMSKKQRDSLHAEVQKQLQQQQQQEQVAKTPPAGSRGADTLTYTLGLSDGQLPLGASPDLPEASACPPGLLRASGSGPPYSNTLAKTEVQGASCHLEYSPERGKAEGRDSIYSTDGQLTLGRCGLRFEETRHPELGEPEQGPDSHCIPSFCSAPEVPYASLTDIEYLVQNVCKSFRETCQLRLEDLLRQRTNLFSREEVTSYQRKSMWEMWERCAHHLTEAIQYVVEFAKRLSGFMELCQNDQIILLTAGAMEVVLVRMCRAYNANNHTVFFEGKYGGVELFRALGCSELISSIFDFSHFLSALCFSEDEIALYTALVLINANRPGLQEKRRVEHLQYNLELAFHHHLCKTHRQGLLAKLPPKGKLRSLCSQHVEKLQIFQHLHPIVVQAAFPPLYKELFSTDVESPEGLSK
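A Gal4/UAS one-hybrid system in insect cells: metallothionein-promoter Gal4–ROR gamma fusion plus Photinus luciferase reporter. Copper sulfate 700 uM final, 20 hr ambient incubation, luminescent detection after 10 min with reagent.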
A number is an active result. Unless noted, calls follow the shape of the dose curve; as a rule, active = well fitted curve in the direction sought with a large enough effect; inconclusive = small, poorly fitted or top-dose-only effect, or another doubt; inactive = no such curve, though single readings can be large; an effect the other way counts as inactive or inconclusive.

Results for CCOc1cc(-c2nnc(-c3ccco3)o2)cc(OCC)c1OCC ?
DT40 TDP1 no CPT: 12µM; LDHA inh: inactive; Gal4-VP16 FLuc: inactive; TDP1 cell CPT: 18µM; IL-1B inflam inh: inactive; RORgamma inh: inactive

How did Cc1ccc(C(=O)/C=C/c2cccc(NC(=O)C(F)(F)F)c2)o1 do in these assays?
LDHA inh: inactive

How did COc1ccc2c(c1)CCC/C2=N\O do in these assays?
LDHA inh: inactive

How did O=C(COc1cccc(Br)c1)Nc1ccc2[nH]ncc2c1 do in these assays?
LDHA inh: inactive

How did COc1ccc(NC(=O)c2ccco2)cc1NC(=O)COc1cc(C)ccc1C(C)C do in these assays?
DT40 TDP1 no CPT: 7.3µM; LDHA inh: inactive; TDP1 cell CPT: 8.2µM

Results for Cc1ccc(-c2cc(C(=O)NC3=NCCS3)c3ccccc3n2)cc1 ?
LDHA inh: inactive

Results for CCCCCCCCN1[C@@H](CC(=O)OCC)c2ccc(C(F)(F)F)cc2S1(=O)=O ?
DT40 TDP1 no CPT: 26µM; LDHA inh: inactive; TDP1 cell CPT: 13µM; IL-1B inflam inh: inactive

Results for Cc1ccccc1C(=O)N1CCN(c2ccc(NC(=O)c3ccc([N+](=O)[O-])o3)cc2)CC1 ?
DT40 TDP1 no CPT: 2.31µM; LDHA inh: inactive; Gal4-VP16 FLuc: inconclusive; TDP1 cell CPT: 5.17µM; IL-1B inflam inh: -94.6; RORgamma inh: inactive

How did C=CCn1cc(C(=O)OC)c(=O)c2cc(S(=O)(=O)N(CC)CC)ccc21 do in these assays?
DT40 TDP1 no CPT: inactive; LDHA inh: inactive; Gal4-VP16 FLuc: inconclusive; TDP1 cell CPT: inactive; IL-1B inflam inh: inactive; RORgamma inh: inactive

How did S=C(NCCCCc1ccccc1)NCc1ccccc1 do in these assays?
DT40 TDP1 no CPT: inactive; LDHA inh: inactive; Gal4-VP16 FLuc: inconclusive; TDP1 cell CPT: inactive; IL-1B inflam inh: inactive; RORgamma inh: 16µM

How did O=C(/C=C/c1ccccc1)c1cc2ccccc2o1 do in these assays?
LDHA inh: inactive

What do the screens show for `COC(=O)c1ccc(COC(=O)Cc2coc3cc(C)ccc23)cc1`?
LDHA inh: inactive

How did CC(OC(=O)c1ccc(S(=O)(=O)N(C)C)cc1)C(=O)c1ccccc1 (stereo not drawn) do in these assays?
LDHA inh: inactive

What do the screens show for `Cc1sc2nc(SCC(=O)N(C)c3ccccc3)n(C)c(=O)c2c1C`?
DT40 TDP1 no CPT: 13µM; LDHA inh: inactive; Gal4-VP16 FLuc: inactive; TDP1 cell CPT: 18.4µM; IL-1B inflam inh: inactive; RORgamma inh: inactive

How did COc1ccc(/C=N/OCc2ccc(Br)cc2)cc1OCc1ccccc1 do in these assays?
LDHA inh: inactive

How did Cc1cc(C)c2c(NC(=S)Nc3ccccc3)n[nH]c2n1 do in these assays?
DT40 TDP1 no CPT: inconclusive; LDHA inh: inactive; Gal4-VP16 FLuc: 3.2µM; TDP1 cell CPT: inconclusive; IL-1B inflam inh: inactive; RORgamma inh: 1.1µM

How did O=C(CSc1nc(C(F)(F)F)nc2ccccc12)NC1CCCCCC1 do in these assays?
LDHA inh: inactive

What do the screens show for `CCc1ccccc1NC(=O)CN(C)C(=O)c1cc2ccc(F)cc2nc1C`?
LDHA inh: inactive

What do the screens show for `COc1ccccc1/C=C/C(=O)NC(=S)N1CCN(C)CC1`?
DT40 TDP1 no CPT: inactive; LDHA inh: inactive; Gal4-VP16 FLuc: 16µM; TDP1 cell CPT: inactive; IL-1B inflam inh: inactive; RORgamma inh: 11µM

Source: PubChem (National Center for Advancing Translational Sciences (NCATS))
